# Test results taken from PubChem BioAssay (NCATS).
# Values without a mark were called inactive. Inconclusive results are not listed. Calls of active or inactive are those of the source.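 How the source made its calls, unless noted: active means compounds whose dose series gives a full or clear partial fitted curve of increased nuclear translocation; inconclusive means weak partial curve or effect only at the top dose; inactive means no dose-dependent translocation response.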
# Target: Glucocorticoid receptor (Homo sapiens) (UniProt P04150)
# Experiment: GR-GFP Redistribution (AID 450); further: potency means the concentration at half of the fitted maximal effect
# Details: U2OS GR-GFP nuclear translocation, laser cytometry, 2 h
# Chain of Glucocorticoid receptor (Homo sapiens) (P04150 whole entry, looked up): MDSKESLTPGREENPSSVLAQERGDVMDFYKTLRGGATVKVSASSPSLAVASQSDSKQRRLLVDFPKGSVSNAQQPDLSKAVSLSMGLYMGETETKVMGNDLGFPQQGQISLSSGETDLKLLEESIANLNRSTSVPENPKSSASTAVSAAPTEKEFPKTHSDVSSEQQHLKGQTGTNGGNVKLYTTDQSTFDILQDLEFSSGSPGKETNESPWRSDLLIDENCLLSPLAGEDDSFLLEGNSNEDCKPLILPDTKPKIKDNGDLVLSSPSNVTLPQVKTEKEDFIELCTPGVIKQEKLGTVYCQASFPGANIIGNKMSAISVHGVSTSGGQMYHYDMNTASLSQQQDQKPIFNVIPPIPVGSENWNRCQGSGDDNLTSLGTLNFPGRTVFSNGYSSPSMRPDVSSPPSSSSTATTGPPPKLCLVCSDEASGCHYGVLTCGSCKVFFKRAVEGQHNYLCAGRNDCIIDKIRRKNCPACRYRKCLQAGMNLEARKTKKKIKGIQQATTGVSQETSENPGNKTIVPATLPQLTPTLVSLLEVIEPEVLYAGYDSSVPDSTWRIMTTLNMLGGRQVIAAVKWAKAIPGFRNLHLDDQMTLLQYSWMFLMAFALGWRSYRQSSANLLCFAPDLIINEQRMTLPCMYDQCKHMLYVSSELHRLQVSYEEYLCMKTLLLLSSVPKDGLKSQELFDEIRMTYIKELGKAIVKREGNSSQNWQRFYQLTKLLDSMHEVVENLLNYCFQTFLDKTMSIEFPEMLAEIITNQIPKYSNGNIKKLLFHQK
row,Structure (SMILES),Potency
1,N[C@H](CC(=O)O)C(=O)O,> 46 µM
2,O=P(O)(O)OP(=O)(O)O,> 46 µM
3,CC(=O)Oc1cc(C(F)(F)F)ccc1C(=O)O,> 20.6 µM
4,Nc1ccc(N=Nc2ccccc2)c(N)n1,> 20.6 µM
5,CCc1cn([C@H]2C[C@H](O)[C@@H](CO)O2)c(=O)[nH]c1=O,> 20.6 µM
6,C[C@@](Cc1ccc(O)c(O)c1)(NN)C(=O)O,> 46 µM
7,O=C(O)c1ccc(OCCn2ccnc2)cc1,> 20.6 µM
8,Cc1cccc(C)c1NC(=O)C1CCCCN1C (stereo not given),> 20.6 µM
9,O=C1NCCN1c1ncc([N+](=O)[O-])s1,> 20.6 µM
10,CC(=O)N=c1sc(S(N)(=O)=O)nn1C,> 20.6 µM
11,Cn1nnnc1SCC1=C(C(=O)O)N2C(=O)[C@@H](NC(=O)[C@H](O)c3ccccc3)[C@H]2SC1,> 20.6 µM
12,Cc1cc(C)c(NC(=O)C[C@H](CC(=O)O)c2cccc3ccccc23)c(C(=O)N2CCC3(CCCC3)CC2)c1,> 46 µM
13,CC1(C)S[C@@H]2[C@H](NC(=O)C3(N)CCCCC3)C(=O)N2[C@H]1C(=O)O,> 20.6 µM
14,CCCCC(=O)O[C@H]1CC[C@H]2[C@@H]3CCc4cc(O)ccc4[C@H]3CC[C@]12C,> 20.6 µM
15,O=C(O)Cc1cc(I)c(Oc2ccc(O)c(I)c2)c(I)c1,> 20.6 µM
16,O=C(O)CCC(=O)c1ccc(-c2ccccc2)cc1,> 20.6 µM
17,COc1ccc(C[C@H](C)NC[C@@H](O)c2ccc(O)c(NC=O)c2)cc1,> 46 µM
18,COc1cc(S(C)=O)ccc1-c1nc2ncccc2[nH]1 (stereo not given),> 20.6 µM
19,CC(=O)Oc1cccc2c1C(=O)c1c(OC(C)=O)cc(C(=O)O)cc1C2=O,> 20.6 µM
20,CN1C(=O)OC(C)(C)C1=O,> 20.6 µM
21,N[C@@H](Cc1cc(I)c(Oc2ccc(O)c(I)c2)c(I)c1)C(=O)O,> 20.6 µM
22,CCCOc1cc(N)ccc1C(=O)OCCN(CC)CC,> 20.6 µM
23,Cc1cc(-c2ccc(N=Nc3ccc4c(S(=O)(=O)O)cc(S(=O)(=O)O)c(N)c4c3O)c(C)c2)ccc1N=Nc1ccc2c(S(=O)(=O)O)cc(S(=O)(=O)O)c(N)c2c1O,> 46 µM

# Target: Glucocorticoid receptor (Homo sapiens) (UniProt P04150)
# Experiment: GR-EFC Redistribution (AID 451; calls by dose curve; further: potency means the concentration at half of the fitted maximal effect)
# Details: CHO-K1 GR-EFC translocation, beta-gal luminescence, 2 h
# Procedure, shortened: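 CHO-K1 cells stably expressing nuclear-localized β-gal enzyme acceptor and GR fused C-terminally to the enzyme donor fragment; ligand-driven nuclear translocation restores β-gal by complementation. Compounds titrated up to 46 uM final, 2 h at 37 °C; luminescence read.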
row,Structure (SMILES),Potency
1,N[C@H](CC(=O)O)C(=O)O,> 46 µM
2,O=P(O)(O)OP(=O)(O)O,> 9.22 µM
3,CC(=O)Oc1cc(C(F)(F)F)ccc1C(=O)O,> 20.6 µM
4,Nc1ccc(N=Nc2ccccc2)c(N)n1,> 20.6 µM
5,C[C@@](Cc1ccc(O)c(O)c1)(NN)C(=O)O,> 46 µM
6,CC(=O)[C@H]1CC[C@H]2[C@@H]3C=CC4=CC(=O)CC[C@@]4(C)[C@H]3CC[C@]12C,> 20.6 µM
7,O=C1NCCN1c1ncc([N+](=O)[O-])s1,> 20.6 µM
8,CC(=O)N=c1sc(S(N)(=O)=O)nn1C,> 20.6 µM
9,Cc1cc(C)c(NC(=O)C[C@H](CC(=O)O)c2cccc3ccccc23)c(C(=O)N2CCC3(CCCC3)CC2)c1,> 46 µM
10,CC1(C)S[C@@H]2[C@H](NC(=O)C3(N)CCCCC3)C(=O)N2[C@H]1C(=O)O,> 20.6 µM
11,O=C(O)Cc1cc(I)c(Oc2ccc(O)c(I)c2)c(I)c1,> 20.6 µM
12,O=C(O)CCC(=O)c1ccc(-c2ccccc2)cc1,> 20.6 µM
13,COc1ccc(C[C@H](C)NC[C@@H](O)c2ccc(O)c(NC=O)c2)cc1,> 46 µM
14,COc1cc(S(C)=O)ccc1-c1nc2ncccc2[nH]1 (stereo not given),> 20.6 µM
15,CN1C(=O)OC(C)(C)C1=O,> 20.6 µM
16,CCCOc1cc(N)ccc1C(=O)OCCN(CC)CC,> 20.6 µM
17,Cc1cc(-c2ccc(N=Nc3ccc4c(S(=O)(=O)O)cc(S(=O)(=O)O)c(N)c4c3O)c(C)c2)ccc1N=Nc1ccc2c(S(=O)(=O)O)cc(S(=O)(=O)O)c(N)c2c1O,> 46 µM

# Target: Mitogen-activated protein kinase 10 (Mus musculus) (UniProt Q61831)
# Experiment: JNK3 AlphaScreen Assay (AID 530; active means well fitted curve in either direction with a large enough effect, not every such curve was filed as active;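 further: kinase came from lysate of stimulated human HepG2 cells; signal reports phosphorylation of biotinylated GST-cJun 1-79 at Ser73 with 10 µM ATP; on the % scale 0 is the no-effect control and ±100 the full control effect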)
# Details: JNK3 lysate, c-Jun phosphorylation; series mostly up to 57.1 µM
# Procedure, shortened: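 Biotinylated GST-cJun(1-79) served as substrate for JNK3 in HepG2 lysates stimulated with IL-1beta and TNF-alpha. ATP was 10 uM final, pH 7.6. Ser73 phosphorylation was quantified by AlphaScreen (680 nm excitation).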
Structure (SMILES),outcome,"activity change, negative = inhibition"
N[C@H](CC(=O)O)C(=O)O,inactive,–
O=P(O)(O)OP(=O)(O)O,–,0.801% [at 11.4 µM]
CC(=O)Oc1cc(C(F)(F)F)ccc1C(=O)O,inactive,–
CC(=O)[C@H]1CC[C@H]2[C@@H]3C=CC4=CC(=O)CC[C@@]4(C)[C@H]3CC[C@]12C,inactive,–
O=C1NCCN1c1ncc([N+](=O)[O-])s1,inactive,–
CNC(=O)c1c(I)c(C(=O)NCC(=O)Nc2c(I)c(C(=O)O)c(I)c(C(=O)NCCO)c2I)c(I)c(N(C)C(C)=O)c1I,inactive,–
CCSc1ccc2c(c1)N(CCCN1CCN(C)CC1)c1ccccc1S2,inactive,–
CC(=O)N=c1sc(S(N)(=O)=O)nn1C,inactive,–
Cc1cc(C)c(NC(=O)C[C@H](CC(=O)O)c2cccc3ccccc23)c(C(=O)N2CCC3(CCCC3)CC2)c1,inactive,–
CC1(C)S[C@@H]2[C@H](NC(=O)C3(N)CCCCC3)C(=O)N2[C@H]1C(=O)O,inactive,–
OB(O)O,inactive,–
O=C(O)Cc1nn(Cc2ccc(Br)cc2F)c(=O)c2ccccc12,inactive,–
O=C(O)Cc1cc(I)c(Oc2ccc(O)c(I)c2)c(I)c1,inactive,–
Oc1ccc(/C=C/c2cc(O)cc(O)c2)cc1,inactive,–
O=C(O)CCC(=O)c1ccc(-c2ccccc2)cc1,inactive,–
COc1ccc(C[C@H](C)NC[C@@H](O)c2ccc(O)c(NC=O)c2)cc1,inactive,–
Cc1ncc(C[n+]2csc(CCO)c2C)c(N)n1,inactive,–
CN1C(=O)OC(C)(C)C1=O,inactive,–
CCCOc1cc(N)ccc1C(=O)OCCN(CC)CC,inactive,–
CN1CCc2c(c3ccccc3n2Cc2ccccc2)C1,inactive,–
